Experimental data: ChEMBL document CHEMBL1157539, “Thousands of chemical starting points for antimalarial lead identification” (Nature, 2010)

Legend:
Type in all cases: functional
Plasmodium falciparum [1] = assay: GSK_TCMDC: Inhibition of Plasmodium falciparum 3D7 in whole red blood cells, using parasite LDH activity as an index of growth. Test compounds present at 2uM
Plasmodium falciparum [2] = assay: GSK_TCMDC: Inhibition of Plasmodium falciparum Dd2 in whole red blood cells, using parasite LDH activity as an index of growth. Test compounds present at 2uM
HepG2 = assay: GSK_TCMDC: Percent inhibition of human HepG2 cell line. Test compounds present at 10uM.

| SMILES | Inhibition (Plasmodium falciparum [1]) [%] | Inhibition (Plasmodium falciparum [2]) [%] | Inhibition (HepG2) [%] |
| --- | --- | --- | --- |
| NC(=S)Cc1ccc2c(c1)OCO2 | 96 | 0 | 43 |
| COc1ccc(-c2cnc(N)c(-c3ccc(C(N)=O)cc3)c2)cc1OC | 96 | 98 | 11 |
| Cc1ccccc1C1CCN(C2CCC(NC(=O)c3cc4cc(C(C)C)ccc4[nH]3)CC2)CC1 (stereo not drawn) | 99 | 100 | 100 |
| CN(C)CCCNc1ncnc2c1[nH]c1ccc(F)cc12 | 100 | 0 | 14 |
| CCNc1cc(C(=O)NC(Cc2ccccc2)C(O)CNC2CCSCC2)cc(N2CCCC2=O)c1 (stereo not drawn) | 99 | 98 | 0 |
| CNC(=O)NC1=NC(C)(C)N(OCc2ccc(Cl)c(Cl)c2)C(NC(=O)NC)=N1 | 99 | 0 | 1 |
| Cc1cc(N[C@@H](CC(C)C)C(=O)NCCOc2ccccc2)nc(NCCOc2ccccc2)n1.O=C(O)C(F)(F)F | 89 | 6 | 0 |
| O=C(N[C@H]1CCN(Cc2ccc(OC3CCN(Cc4ccccc4)CC3)c(Br)c2)C1)c1ccc(Cl)c(Cl)c1.O=C(O)C(F)(F)F | 100 | 30 | 55 |
| CC1CCc2c(C(=O)N3CCc4ccccc4C3)csc2C1 (stereo not drawn) | 99 | 75 | 9 |
| CCNc1cc(C(=O)N[C@@H](Cc2ccccc2)[C@H](O)CNC(CC)c2cccc(Cl)c2)cc(N2CCCCS2(=O)=O)c1.Cl (stereo partly drawn) | 100 | 98 | 12 |
| CCc1c[nH]c2c(N(c3ccccc3)S(C)(=O)=O)cc(C(=O)N[C@@H](Cc3ccccc3)[C@H](O)CNCc3cccc(C(F)(F)F)c3)cc12.O=CO | 93 | 98 | 20 |
| COc1ccc(C(=O)N[C@@H](CC(C)C)C(=O)N[C@H](/C=N/NC(=O)c2ccccc2)CCc2ccccc2)cc1OCCN1CCOCC1 | 96 | 86 | 2 |
| CCN(CC)c1nc(-c2ccccc2)cc(-c2ccccc2)c1C#N | 100 | 66 | 0 |
| CNCCCNCc1ccc(-c2ccc(F)c(Cl)c2)o1.Cl | 100 | 12 | 22 |
| CCCCCCOc1ccc(N2C(N)=NC(N)=NC2(C)C)cc1.Cl | 98 | 0 | 5 |
| Cc1ccc(NC(=O)N2CCCN(CCCCCNC(=O)/C=C/c3ccc(Cl)c(Cl)c3)CC2)cc1 | 99 | 2 | 12 |
| Cn1ccnc1CNC(=O)c1ccc(-c2cccc(-c3nc4cc(C(F)(F)F)ccc4[nH]3)c2)cc1 | 100 | 80 | 20 |
| COc1ccc(Nc2nccc(N3CCC(NC(=O)Nc4cccc(OC)c4)C3)n2)cc1 (stereo not drawn) | 99 | 48 | 23 |
| NC1=NC(Cc2ccccc2)(c2ccncc2)C(=O)N1CCCc1ccccc1 (stereo not drawn) | 86 | 1 | 1 |
| CC(O)c1cccc(-c2ccc(Nc3ccnc4cc(-c5nccs5)ccc34)cc2)c1.Cl (stereo not drawn) | 91 | 69 | 31 |
| CCCCNCc1ccc(-c2nc(CN(C(=O)Nc3cc([N+](=O)[O-])ccc3F)C3Cc4ccccc4C3)cs2)cc1.O=C(O)C(F)(F)F | 87 | 13 | 15 |
